Most compounds without a hit are left out; they make up all but 3.2% or so of the library.
p53null 39C tox: kills p53 null cells at the nonpermissive temperature; H1299 p53-null (neo) cells, 39C, ATPlite viability, 24 h; Potency, µM (series often up to 46.1 µM), inactives show at the top dose activity, negative = cell killing, actives largely listed as cytotoxic; hit rate 0.97% among 55,000; AID 904;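 note: 0% = DMSO only and -100% = full killing by 100 µM tamoxifen; nearly all actives have a fitted effect of over 50% in size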
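Following overnight plating at 37C (600 cells/well), H1299-neo or H1299-p53A138V cells are dosed up to 46 uM. Incubation lasts 24 hr at 39C before ATP detection.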
PMP22 txn prim: modulates PMP22 transcription in S16 Schwann cells; AID 1508649; hit rate 2% among 43,000; Potency, µM (doses to about 57.5 µM), inactives show at the highest dose activity change, negative = inhibition, usual class: inhibitors; S16 Pmp22-F2sN Schwann cells, FLuc/NLuc coincidence luminescence, 24 h; active = clear falling dose curves in both reporters; inconclusive = both reporters move, but less clearly or upward; inactive = either reporter flat; the % is the NLuc reporter signal
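qHTS, 1536-well. Cells seeded, compounds added by pin tool, 24 h 37C. Nano-Glo reagent 1 (lysis/FLuc), 10 min RT, read; Stop&Glo, 10 min RT, read NLuc.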
mTORC1 inh: inhibitors of mTORC1 signaling in Tsc2-/- p53-/- MEF cells. Tsc2-/- p53-/- MEF, phospho-rpS6 immunofluorescence/PI, 24 h. Potency, µM (series often up to 38.3 µM), inactives show at the highest dose activity change, negative = inhibition, usual class: inhibitors. hit rate 0.78% among 44,000;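 note: plate controls were DMSO for no effect and rapamycin for full effect; nearly all actives have a fitted effect of over 50% in size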
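Compounds act on Tsc2-/-, p53-/- fibroblasts carrying an empty vector for 24 h before fixation and dual staining for phospho-S6 and DNA (propidium iodide). Values are percentages of cells above a rapamycin-defined pS6/PI threshold.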
p53null 32C tox: selectivity test: cytotoxicity in p53 null cells, permissive temperature | hit rate 0.62% among 55,000 | H1299-neo p53 null cells, ATP luminescence, 24 h, 32C | Potency, µM (titrated, usually from 46.1 µM), inactives show top-dose activity change, negative = cytotoxicity, hits mostly cytotoxic | AID 903;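 note: 0% = DMSO only and -100% = full killing by 100 µM tamoxifen; nearly all actives have a fitted effect of over 55% in size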
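H1299-neo (p53 null) cells, 600/well, treated 24 h at 32C with compound up to 46 uM; ATPlite luminescence viability, normalized to DMSO and 100 uM tamoxifen; AC50 by Hill fit.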
S16 viability: cytotoxicity in S16 Pmp22-F2sN Schwann cells; S16 Pmp22-F2sN Schwann cells (luciferase reporters placed in the Pmp22 gene) viability, CellTiter-Glo, 24 h; Potency, µM (titrated, usually from 57.5 µM), for inactives: at the top dose activity change, negative = cytotoxicity, most hits filed as cytotoxic; hit rate 0.48% among 43,000; AID 1508642; note: nearly all actives have a fitted effect of over 65% in size
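Rat S16 Schwann reporter line, 24 h treatment with library compounds delivered at 23 nL per well. Cell viability by CellTiter-Glo luminescence.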
An asterisk follows results filed as active; ? = inconclusive; . = no result shown. Unless noted, calls come from the whole dose curve; as a rule, active = well fitted curve in the direction sought with a large enough effect; inconclusive = small, poorly fitted or top-dose-only effect, or another doubt; inactive = no such curve, though single readings can be large; an effect the other way counts as inactive or inconclusive. Unless noted, % is set by controls: 0 for no effect and ±100 for the full control effect; potency is the fitted concentration of half-maximal effect.

SMILES	p53null 39C tox	PMP22 txn prim	mTORC1 inh	p53null 32C tox	S16 viability
COc1ccc(-c2cc(C(F)(F)F)nc(NCCc3ccccc3)n2)cc1	-22%	-63%	0%	-7%	?
COCc1oc2ccc(NS(=O)(=O)c3ccc(C)cc3)cc2c1C(=O)OC	10%	7.1µM*	?	15%	-26%
CCc1ccc(NC(=O)c2cc3ccccn3n2)cc1	7.9µM*	3%	-12%	10µM*	-18%
COc1cccc(NC(=O)CSc2nnc(NC(=O)NC3CCCCC3)s2)c1	-10%	?	-4%	13µM*	5%
COc1ccccc1/C=C/c1nc(C#N)c(N2CCN(C)CC2)o1	-22%	5%	-5%	-7%	6%
Cc1cc(OCC(=O)NCC2(N3CCN(C)CC3)CCCCC2)cc(C)c1Cl	-30%	?	5.8µM*	-9%	?
CCN(CC)CCNC(=O)c1ccc(Cn2c(=O)c3cccn3c3cccnc32)cc1	-23%	-25%	3.3µM*	2%	1%
O=C(Nc1ccc(F)cc1)c1oc2ccccc2c1NC(=O)C1CCCCC1	2%	2%	3%	6%	10%
CCOC(=O)CSc1nc2ccc(NC(=O)c3ccc(C)cc3)cc2s1	?	3%	-4%	10µM*	4%
CCOc1ccc(NC(=O)c2ccc3nc(C(C)C)oc3c2)cc1	?	-12%	0%	-6%	?
Cc1ccc(NC(=O)CSc2nc3ncccc3[nH]2)cc1F	-10%	-2%	-8%	-7%	-3%
COCCNC(=O)CCN1C(=O)c2cccnc2Oc2ccc(C)cc21	0%	-4%	-9%	2%	8%
COc1ccc(CCNC(=O)c2ccc3nc(Cc4ccccc4)oc3c2)cc1OC	7%	?	1%	-7%	-2%
CN(Cc1ccccc1)C(=O)c1cc2c(s1)-c1ccc(Cl)cc1SC2	2µM*	-1%	-2%	-7%	?
CC1CCCN(CCCNC(=O)c2cc3c(Cl)nc4ccccc4c3s2)C1 (configuration not stated)	-29%	?	18µM*	2%	?
Cc1ccc(NC(=O)c2cc3ccccn3n2)cc1F	?	.	0%	13µM*	.
COc1ccc(C)cc1NC(=O)C(Cc1ccccc1)NS(=O)(=O)c1ccc(Br)s1 (configuration not stated)	?	?	6.6µM*	-4%	1%
COC(=O)c1c(-c2cccs2)csc1NC(=O)COc1ccccc1	-25%	-79%	0%	?	-2%
CCCCCc1nn2cc(-c3ccccc3)nc2s1	16µM*	-9%	2%	10µM*	11%
Cc1ccccc1Nc1c(-c2ccc(N3CCOCC3)cc2)nc2ccc(Br)cn12	10µM*	-22%	3%	?	0%
Cc1cc(C)c(NS(=O)(=O)c2cc(-c3cnc(C4CC4)o3)ccc2C)c(C)c1	-6%	-6%	30%	1%	3%
Cc1cc(C)c(NS(=O)(=O)c2ccc(-c3cnc(C4CC4)o3)cc2)c(C)c1	?	?	?	47%	0.79µM*
COc1ccccc1OCC(=O)NCC(c1ccc(Cl)cc1)N1CCCCC1 (configuration not stated)	-3%	9%	-11%	4%	-2%
COc1ccc(C(=O)Nc2nnc(SCc3cc(=O)c4cc(C)cc(C)c4[nH]3)s2)cc1	-11%	-10%	-9%	-1%	-8%
CN1CCN(C(CNC(=O)C(=O)Nc2cccc(Cl)c2)c2ccc3c(c2)OCO3)CC1 (configuration not stated)	32%	?	16µM*	12%	?
SMILES	p53null 39C tox	PMP22 txn prim	mTORC1 inh	p53null 32C tox	S16 viability
CC(C)Cc1nn2cc(-c3cccc(Br)c3)nc2s1	16µM*	?	-6%	13µM*	-4%
C=Cc1ccc(Cn2c(C(=O)O)c(CNCc3ccc(F)cc3)c3ccc(C)cc32)cc1	?	?	-14%	47%	28µM*
CCOc1cccc2cc(-c3nc4sc5c(c4c(=O)[nH]3)CCC(C)C5)c(=O)oc12 (configuration not stated)	-22%	-24%	0%	5%	2%
COc1ccc(CC(=O)Nc2sc3c(c2C(=O)Nc2ccccc2)CCCCC3)cc1	?	?	4.6µM*	-8%	?
CCOCCCNC(=O)c1ccc(-n2c(-c3ccccc3)cc3c2CCCC3)cc1	25%	?	-13%	24%	?
Cc1ccc(-c2c(C(=O)N3CCN(c4ccc(F)cc4)CC3)oc(=O)c3ccccc23)cc1	9%	?	2%	4%	25%
CC1CCN(c2nc(-c3ccc(C(C)(C)C)cc3)nc3ccccc23)CC1	13µM*	?	4%	13µM*	-2%
CCOc1ccc(NC(=O)c2ccc(N)cc2)cc1	?	.	.	11µM*	.
O=c1cc(-c2ccccc2)n2c(SCc3ccc(Cl)cc3)nnc2[nH]1	10%	-12%	-1%	-8%	2%
Cc1c(Cl)cccc1NC(=O)CCn1cnnn1	-8%	4%	-2%	11%	-15%
CCCCN(C)C(=O)CSc1c2c(nc3ccc(Cl)cc13)CCCC2	78%	?	18µM*	1%	-3%
COc1ccc(C2Oc3nc(SC)nnc3-c3ccccc3N2C(C)=O)cc1 (configuration not stated)	?	?	9%	7%	1%
CCc1ccc(-c2cn3nc(CC)sc3n2)cc1	10µM*	-25%	?	13µM*	5%
CCCCn1c2ccc(F)cc2c2nnc(SCCN(CC)CC)nc21	-22%	15µM*	?	-6%	-7%
COc1ccc(-c2nnc(SCc3cc(=O)c4cc(C)cc(C)c4[nH]3)n2C)cc1	-12%	14µM*	?	-5%	?
Cc1nnc(SCC(=O)NCc2ccc(N(C)C)cc2)c2nn(-c3ccccc3)c(C)c12	29%	?	-3%	5%	3%
Cc1cccc(NC(=O)CSc2nc(=O)n(Cc3ccncc3)c3c2CCC3)c1C	16%	2%	-6%	-3%	5%

Compound activity from PubChem.
